DAX1 inh-1 = blocks DAX1 repression of SF-1 activated StAR promoter; 1.1% of 370,000 active; inhibition, % at 6.8 µM; HEK293T StAR-luciferase reporter, SF-1/DAX-1 repression relief;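 active = inhibition above the mean over all tested compounds plus 3 SD, cut at about 3.6% in these data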;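 note: 0% = DAX-1 cells with DMSO and 100% = cells lacking DAX-1 with DMSO; higher inhibition means more luminescence from relief of DAX-1 repression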
hgDAF12 agonist = activates the H. glycines DAF-12 receptor ligand-binding domain; AID 687014; HEK293 GAL4-hgDAF12 UAS-luciferase reporter, agonist luminescence; normalized to butyrate control; 1.8% of 370,000 active; activation, % at 6.8 µM;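 active = activation above a cutoff set at the mean of all screened compounds plus 3 SD, cut at about 10% in these data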;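 note: 0% = DMSO wells and 100% = sodium butyrate wells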
hcDAF-12 act = H. contortus DAF-12 activation, primary screen | HEK293 hcDAF-12 lit1-tk-luc reporter, luminescence; 0% DMSO, 100% Δ7-dafachronic acid | activation, % at 6.8 µM | AID 652067 | 1.4% of 370,000 active;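 active = activation above the mean of all tested compounds plus 3 SD, cut at about 5.5% in these data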;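 note: 100% = response to 3 µM Δ7-dafachronic acid high control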
DAX1 inh-2 = inhibitors of human orphan nuclear receptor DAX1 (NR0B1); HEK293 Gal4-DAX1 luciferase reporter, luminescence; 0.99% of 340,000 active; inhibition, % at 6.75 µM; P51843; AID 504766;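 active = inhibition above the mean over all tested compounds plus 3 SD, cut at about 4.2% in these data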;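 note: 0% = DAX1-transfected cells with DMSO and 100% = empty-vector control cells with DMSO; inhibition shows as a rise in luminescence from relieved DAX1 repression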
FXN GAA850 act = increases GAA850 frataxin promoter reporter activity; HEK293 lucGAA850 FXN promoter luciferase reporter, 24 h; percent of 10 µM SAHA response; activation, % at 6 µM; 0.56% of 360,000 active;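 active = activation above the average of all compounds screened plus 3 SD, cutoff fixed separately per campaign, cut at about 7.5% in these data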;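 note: 0% = DMSO wells and 100% = 10 µM SAHA wells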
ssDAF12 agonist = activators of S. stercoralis DAF-12 nuclear receptor. HEK293 ssDAF-12/GRIP1 lit1-tk-luc reporter, luminescence; % of 3 µM dafachronic acid response. activation, % at 6.8 µM. 1% of 370,000 active;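 active = activation above the mean over all tested compounds plus 3 SD, cut at about 0.9% in these data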;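 note: 0% = DMSO-only wells and 100% = 3 µM delta7-dafachronic acid wells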
DAX1 inh confirm = confirmation of human DAX1 (NR0B1) inhibitors | shares compounds with DAX1 inh-1 | HEK293T StAR-promoter luciferase reporter, SF-1/DAX-1 repression | inhibition, % at 6.8 µM | 87% of 2,400 active | AID 652134;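 active = inhibition above the average of every tested compound plus 3 SD, cut at about 3.8% in these data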;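 note: 0% = DAX-1 cells with DMSO and 100% = no DAX-1 control cells with DMSO; active compounds raise luminescence by relieving repression of the StAR reporter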
SF1 mutant ctr = nonselective inhibitor or artifact in SF-1 mutant DAX1 counter-screen. shares compounds with DAX1 inh-1. HEK293 StAR-luciferase, SF-1 AF2 mutant, luminescence. AID 652136. inhibition, % at 6.8 µM. 78% of 2,400 active;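 active = inhibition above the mean of all tested compounds plus 3 SD, cut at about 3% in these data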;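 note: 0% = DAX-1 transfected cells with DMSO and 100% = cells without DAX-1 with DMSO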
LXRb hcDAF ctr = activates human LXR-beta, counter-screen for hcDAF-12 agonists | shares compounds with hcDAF-12 act | HEK293 Gal4-LXR tk-luc reporter, luminescence, 24 h; normalized: DMSO 0%, positive control 100% | activation, % at 6.8 µM | 3,400 tested, under 10 active | AID 743027;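 active = mean percent activation of the reporter above a cutoff set as the average over tested compounds plus their standard deviation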
Target sequence (P55055 whole entry, looked up, the tested form may be a part): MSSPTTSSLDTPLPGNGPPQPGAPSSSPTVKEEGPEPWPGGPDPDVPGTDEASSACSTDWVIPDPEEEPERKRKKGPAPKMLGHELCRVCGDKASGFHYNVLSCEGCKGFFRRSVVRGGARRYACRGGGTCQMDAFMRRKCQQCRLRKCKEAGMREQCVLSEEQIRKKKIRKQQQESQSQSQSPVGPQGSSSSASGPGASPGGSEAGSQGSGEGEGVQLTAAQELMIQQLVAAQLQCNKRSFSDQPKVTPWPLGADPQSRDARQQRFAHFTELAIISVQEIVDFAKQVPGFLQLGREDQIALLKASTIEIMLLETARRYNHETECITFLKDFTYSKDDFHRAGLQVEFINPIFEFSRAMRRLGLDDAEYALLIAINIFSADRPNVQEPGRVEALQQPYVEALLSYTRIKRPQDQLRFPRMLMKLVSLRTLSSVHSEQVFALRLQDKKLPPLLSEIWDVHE
hcDAF12 conf = confirmation of H. contortus DAF-12 agonists; shares compounds with hcDAF-12 act; HEK293 hcDAF-12 lit1-tk-luc reporter, luminescence; % of Δ7-dafachronic acid response; activation, % at 6.8 µM; 61% of 3,400 active;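 active = mean activation across triplicate tests above the threshold derived from the earlier primary screen, cut at about 5.5% in these data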;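 note: 0% = DMSO only wells and 100% = 3 µM Δ7-dafachronic acid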
hgDAF12 ag = confirmation of H. glycines DAF-12 agonists; shares compounds with hgDAF12 agonist; HEK293 GAL4-hgDAF12 luciferase reporter, agonist mode; percent of butyrate response; activation, % at 6.8 µM; 80% of 3,300 active; AID 743050;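 active = mean activation over triplicate wells above the hit cutoff derived from the earlier primary screen, cut at about 11% in these data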;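 note: 0% = DMSO low control and 100% = 2 mM sodium butyrate high control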
LXR ag 2 = LXR-beta agonism as DAF-12 counter-screen. shares compounds with hgDAF12 agonist. AID 743051. HEK293 Gal4-LXR luciferase reporter, 24 h. 3,300 tested, under 10 active. activation, % at 6.8 µM;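 active = mean activation of the triplicate above a set limit carried over from the primary screen, none filed active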
* hit, by the source's call; · = no result given. Most compounds without a hit are left out; they make up all but 4.5% or so of the library.

SMILES	DAX1 inh-1	hgDAF12 agonist	hcDAF-12 act	DAX1 inh-2	FXN GAA850 act	ssDAF12 agonist	DAX1 inh confirm	SF1 mutant ctr	hgDAF12 ag	LXR ag 2	others
COc1ccc2oc(-c3ccccc3)cc(=O)c2c1	5.8*	13*	7.6*	·	-1	1.1*	13*	5.4*	16*	1	LXRb hcDAF ctr=2;hcDAF12 conf=8.5*
CC(C#N)(Cc1ccccc1)Nc1ccccc1 (configuration not stated)	5.0*	14*	6.5*	-1	1	0	0	1	-2	0
CN(CC(=O)Nc1ccccc1Br)C(=O)c1cc2c(s1)CCCCC2	6.4*	14*	2	4.2*	4	0	7.5*	4.9*	11*	0
Cn1c(=O)oc2cc(S(=O)(=O)N3CCN(C(=O)C4CCCO4)CC3)ccc21 (configuration not stated)	-1	-2	0	·	·	-1	·	·	·	·
CCC(=O)Nc1cc2nn(-c3ccc(OC)cc3)nc2cc1C	5.1*	16*	6	5.5*	4	0	13*	3.3*	14*	1
Cc1ccsc1C(=O)OCC(=O)NC1CCCC1	2	5	5	2	3	0	·	·	·	·
Cc1cccc(C)c1N=C1NN=C(c2ccccc2F)CS1	0	9	1	3	2	0	·	·	·	·
COc1ccc(-c2cc(=O)c3ccc(O)cc3o2)cc1	7.8*	16*	3	3	2	-1	10*	5.7*	14*	1
Cn1cccc1C(=O)Nc1ccc(N2CCOCC2)cc1	8.2*	18*	4	1	3	1	8.3*	4.4*	16*	1
O=C(OC12CCCN(C1)/C(=C/c1ccc(Cl)cc1)C2)c1ccno1 (configuration not stated)	0	-1	-2	·	·	0	·	·	·	·
O=C(NCCc1ccccc1)c1ccc(Cl)c([N+](=O)[O-])c1	2	9	2	1	2	0	·	·	·	·
O=C(Nc1ccc(SC(F)F)cc1)C1=COCCO1	4.9*	15*	4	1	3	1	13*	6.8*	14*	1
O=C(N=Nc1c(O)[nH]c2ccccc12)Nc1ccccc1	5.5*	17*	2	5.6*	0	1.2*	16*	7.1*	13*	1
O=C(Nc1nnc([C@@H]2C[C@H](O)[C@@H](CO)O2)s1)c1cccc2ccccc12	5.0*	25*	4	·	4	1	8.7*	5.6*	13*	1
COC(=O)C1CN(CCO)CCS(=O)(=O)N1Cc1cccc(Cl)c1 (configuration not stated)	1	-3	0	·	·	-1	·	·	·	·
CC(C)Cc1ccc(-c2cc3nc(NCCCn4ccnc4)ccn3n2)cc1	5.5*	15*	6.1*	·	5	-1	7.6*	5.1*	11*	0
CN1CCN(C(=O)c2cc(Cl)ccc2Cl)CC1	0	-1	-2	1	-1	-1	·	·	·	·
